The full ranking holds about 9,900 sequences; the median of “r (bound/input frequency ratio)” is about 0.7, and the highest 2% start at about 6.5. Only a selection was taken, and the highest values are over-represented in it overall.

The chains are these.
B1: ENSMUSG00000029028.198|Lrrc47 (ssRNA)
RNA: GGGAGUUCUACAGUCCGACGAUCGCUUCGAUAUCCGCAUGCUAUGUGUACGCAUCUGUACCAGCACACAGCUGCCAUCCCUCGAGCCACAGUGCCUGGUCCUAAGGACCCAGCAGCUGCACAGAGGACUUGGUGGCCCCGUGCCUUGCCAUCUGGCUGAGAAGAGAACCAGACCCUCAGCCUUCCCCCUCGACACCUUCUCGUUGGUGACCUCUGACCUUAAAGGACCAUUUCUACCUUCUGUAAAAGAACACCUGUUUGGGGUUGCGUGCGGCUUUCAUCCUAAGGCCGUGCGAGAGCCGUUCUCUUGCGGUCGCACUAGUGUGGAAUUCUCGGGUGUCAAGG
B2: ENSMUSG00000029636.117|Wasf3 (ssRNA)
RNA: GGGAGUUCUACAGUCCGACGAUCGCUUCGAUAUCCGCAUGCUAGGAGCCCUGUGGGUACUCAUGUGGAAAGUGCCCACUGACUUUGGCAGAUGGAGUUCACUUUCAUGGCUAGCCCUGAUAGCGUUGGGCACCAGUUAGCCAGGCCAUGUUCAAGCUGCCUAGAGUCUGCAGAGCUUGCAUGGCAGAGCGGCCGCAUCUGGUUCCCUCCUACUCCACCCAGUGGAAAAGAGACCUCCACGUUUUAUUUUCUGGGAUCCCUGCUCCUCUGUUCACCAGGGAGUGAGCACAGGUCAGCACCUCACCUCUUGCGGUCGCACUAGUGUGGAAUUCUCGGGUGUCAAGG
B3: ENSMUSG00000042529.497|Kcnj12 (ssRNA)
RNA: GGGAGUUCUACAGUCCGACGAUCGCUUCGAUAUCCGCAUGCUAGGGCCCCUGCAGCUGGACCAUGUACAGGGCUCCCUGGGGCUUGUCCUCAGGGGCAGAGAAGGACAUGGUGGCAGCAGCACUGAGAACAGGAGCAUGGCCUCUCUCAGACCCCAGGGCAGUCAUUCAGUCUUUUCCAUGGACACUCCCCACCGCUCCACAUACUGCCUCCGCCUCAUUCUUGGGCUCUUCCUGCCUUGCUGUCUUUCCUUCCACACAGAAGCACCAAGCAUCAUCCAUUCCCAUAGGCAAGCCCAGGGCACCUCUUGCGGUCGCACUAGUGUGGAAUUCUCGGGUGUCAAGG
B4: ENSMUSG00000058297.521|Spock2 (ssRNA)
RNA: GGGAGUUCUACAGUCCGACGAUCGCUUCGAUAUCCGCAUGCUAGACCACGUGUGAUGGGUGGGCACAGGUCUGCCUUGCUCCAGCCCCCUCCCUUGGUUUCUGUUGGUACCCAUUUGGCUUUUAUCUGCUUUCUGCUUCACCACUAAGUGCGUAGGUGGGGUCUUUUGAUAUCGGCUCCCCAAAGCCCAAGCCCACAGCCCUAGGAGAGAACCAGGGGCCCAUCUUUGACACCUGGGCCAUCACGAGCCCUCCCGCCUGCAGUUGUCCUAGGGAAAGACCUGGGGGUGCAAAAGGAGAUUCAACUCUUGCGGUCGCACUAGUGUGGAAUUCUCGGGUGUCAAGG
B5: ENSMUSG00000029028.17|Lrrc47 (ssRNA)
RNA: GGGAGUUCUACAGUCCGACGAUCGCUUCGAUAUCCGCAUGCUACUGACAGGCUCCUGUAGGUGUGGGUGUGCUGUAGGUGUCUGUGUGGGUGUGGGUGUGCUGUAGGUGUCUGUGUGGGUGUGGGUGUGCUAUAGGUAUCUGUGGGUGUGCUGUAGGUGUCUGUGUGGGUGUGCUGUAGGUGUCUGUGUAGGUGUGGGUGUGCUGUAGGUGUCUGUGUGGGUGUGCUAGGUGUCUGUAUAGGUGUGGGUGUGCUGUAGAUGUCUGUGUAGGUAUGGGUGUGCUGUAGAUCUUUGUAGGUGUAGCUCUUGCGGUCGCACUAGUGUGGAAUUCUCGGGUGUCAAGG
B6: ENSMUSG00000029028.15|Lrrc47 (ssRNA)
RNA: GGGAGUUCUACAGUCCGACGAUCGCUUCGAUAUCCGCAUGCUAGACUGUGGUCCGCUGACAGGCUCCUGUAGGUGUGGGUGUGCUGUAGGUGUCUGUGUGGGUGUGGGUGUGCUGUAGGUGUCUGUGUGGGUGUGGGUGUGCUAUAGGUAUCUGUGGGUGUGCUGUAGGUGUCUGUGUGGGUGUGCUGUAGGUGUCUGUGUAGGUGUGGGUGUGCUGUAGGUGUCUGUGUGGGUGUGCUAGGUGUCUGUAUAGGUGUGGGUGUGCUGUAGAUGUCUGUGUAGGUAUGGGUGUGCUGUAGAUCUCUCUUGCGGUCGCACUAGUGUGGAAUUCUCGGGUGUCAAGG
B7: ENSMUSG00000029028.33|Lrrc47 (ssRNA)
RNA: GGGAGUUCUACAGUCCGACGAUCGCUUCGAUAUCCGCAUGCUACUGUGGGUGUGCUGUAGGUGUCUGUGUGGGUGUGCUGUAGGUGUCUGUGUAGGUGUGGGUGUGCUGUAGGUGUCUGUGUGGGUGUGCUAGGUGUCUGUAUAGGUGUGGGUGUGCUGUAGAUGUCUGUGUAGGUAUGGGUGUGCUGUAGAUCUUUGUAGGUGUAGGUAUGCUGUAGGUAUCUGGGUGUGGGUAUGCUGUAGAUGUCUGUGUAGGUGUGGAUAUGCUGUAGGUAUCUGGGUGUGCUGUAGGUGUCUGUGUGGCUCUUGCGGUCGCACUAGUGUGGAAUUCUCGGGUGUCAAGG
B8: ENSMUSG00000029028.27|Lrrc47 (ssRNA)
RNA: GGGAGUUCUACAGUCCGACGAUCGCUUCGAUAUCCGCAUGCUAUAGGUGUCUGUGUGGGUGUGGGUGUGCUAUAGGUAUCUGUGGGUGUGCUGUAGGUGUCUGUGUGGGUGUGCUGUAGGUGUCUGUGUAGGUGUGGGUGUGCUGUAGGUGUCUGUGUGGGUGUGCUAGGUGUCUGUAUAGGUGUGGGUGUGCUGUAGAUGUCUGUGUAGGUAUGGGUGUGCUGUAGAUCUUUGUAGGUGUAGGUAUGCUGUAGGUAUCUGGGUGUGGGUAUGCUGUAGAUGUCUGUGUAGGUGUGGAUAUGCCUCUUGCGGUCGCACUAGUGUGGAAUUCUCGGGUGUCAAGG
B9: ENSMUSG00000029028.16|Lrrc47 (ssRNA)
RNA: GGGAGUUCUACAGUCCGACGAUCGCUUCGAUAUCCGCAUGCUAGGUCCGCUGACAGGCUCCUGUAGGUGUGGGUGUGCUGUAGGUGUCUGUGUGGGUGUGGGUGUGCUGUAGGUGUCUGUGUGGGUGUGGGUGUGCUAUAGGUAUCUGUGGGUGUGCUGUAGGUGUCUGUGUGGGUGUGCUGUAGGUGUCUGUGUAGGUGUGGGUGUGCUGUAGGUGUCUGUGUGGGUGUGCUAGGUGUCUGUAUAGGUGUGGGUGUGCUGUAGAUGUCUGUGUAGGUAUGGGUGUGCUGUAGAUCUUUGUAGCUCUUGCGGUCGCACUAGUGUGGAAUUCUCGGGUGUCAAGG
B10: ENSMUSG00000029028.22|Lrrc47 (ssRNA)
RNA: GGGAGUUCUACAGUCCGACGAUCGCUUCGAUAUCCGCAUGCUAGUAGGUGUCUGUGUGGGUGUGGGUGUGCUGUAGGUGUCUGUGUGGGUGUGGGUGUGCUAUAGGUAUCUGUGGGUGUGCUGUAGGUGUCUGUGUGGGUGUGCUGUAGGUGUCUGUGUAGGUGUGGGUGUGCUGUAGGUGUCUGUGUGGGUGUGCUAGGUGUCUGUAUAGGUGUGGGUGUGCUGUAGAUGUCUGUGUAGGUAUGGGUGUGCUGUAGAUCUUUGUAGGUGUAGGUAUGCUGUAGGUAUCUGGGUGUGGGUAUGCUCUUGCGGUCGCACUAGUGUGGAAUUCUCGGGUGUCAAGG
B11: ENSMUSG00000029028.18|Lrrc47 (ssRNA)
RNA: GGGAGUUCUACAGUCCGACGAUCGCUUCGAUAUCCGCAUGCUAGGCUCCUGUAGGUGUGGGUGUGCUGUAGGUGUCUGUGUGGGUGUGGGUGUGCUGUAGGUGUCUGUGUGGGUGUGGGUGUGCUAUAGGUAUCUGUGGGUGUGCUGUAGGUGUCUGUGUGGGUGUGCUGUAGGUGUCUGUGUAGGUGUGGGUGUGCUGUAGGUGUCUGUGUGGGUGUGCUAGGUGUCUGUAUAGGUGUGGGUGUGCUGUAGAUGUCUGUGUAGGUAUGGGUGUGCUGUAGAUCUUUGUAGGUGUAGGUAUGCCUCUUGCGGUCGCACUAGUGUGGAAUUCUCGGGUGUCAAGG
B12: ENSMUSG00000029028.23|Lrrc47 (ssRNA)
RNA: GGGAGUUCUACAGUCCGACGAUCGCUUCGAUAUCCGCAUGCUAGUCUGUGUGGGUGUGGGUGUGCUGUAGGUGUCUGUGUGGGUGUGGGUGUGCUAUAGGUAUCUGUGGGUGUGCUGUAGGUGUCUGUGUGGGUGUGCUGUAGGUGUCUGUGUAGGUGUGGGUGUGCUGUAGGUGUCUGUGUGGGUGUGCUAGGUGUCUGUAUAGGUGUGGGUGUGCUGUAGAUGUCUGUGUAGGUAUGGGUGUGCUGUAGAUCUUUGUAGGUGUAGGUAUGCUGUAGGUAUCUGGGUGUGGGUAUGCUGUAGCUCUUGCGGUCGCACUAGUGUGGAAUUCUCGGGUGUCAAGG
B13: ENSMUSG00000029028.14|Lrrc47 (ssRNA)
RNA: GGGAGUUCUACAGUCCGACGAUCGCUUCGAUAUCCGCAUGCUACCACGUGACUGUGGUCCGCUGACAGGCUCCUGUAGGUGUGGGUGUGCUGUAGGUGUCUGUGUGGGUGUGGGUGUGCUGUAGGUGUCUGUGUGGGUGUGGGUGUGCUAUAGGUAUCUGUGGGUGUGCUGUAGGUGUCUGUGUGGGUGUGCUGUAGGUGUCUGUGUAGGUGUGGGUGUGCUGUAGGUGUCUGUGUGGGUGUGCUAGGUGUCUGUAUAGGUGUGGGUGUGCUGUAGAUGUCUGUGUAGGUAUGGGUGUGCUGUCUCUUGCGGUCGCACUAGUGUGGAAUUCUCGGGUGUCAAGG

Sequence of TDP-43 (Q13148 whole entry): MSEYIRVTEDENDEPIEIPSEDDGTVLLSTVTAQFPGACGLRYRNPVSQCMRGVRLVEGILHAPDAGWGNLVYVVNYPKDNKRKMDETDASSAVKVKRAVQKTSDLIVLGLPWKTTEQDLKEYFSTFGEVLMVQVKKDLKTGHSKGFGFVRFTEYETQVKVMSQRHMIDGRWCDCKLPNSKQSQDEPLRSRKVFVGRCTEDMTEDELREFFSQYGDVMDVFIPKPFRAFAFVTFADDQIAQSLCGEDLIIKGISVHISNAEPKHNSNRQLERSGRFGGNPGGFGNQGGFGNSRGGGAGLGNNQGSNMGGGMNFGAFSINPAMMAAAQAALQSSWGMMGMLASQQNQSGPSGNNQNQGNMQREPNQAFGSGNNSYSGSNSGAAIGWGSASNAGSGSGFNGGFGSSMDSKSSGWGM

This assay addresses TDP-43 (Homo sapiens, UniProt Q13148 1-414). In words: RNA Bind-n-Seq with designed 260-mer pool; 25 mM Tris-HCl, 150 mM KCl, 3 mM MgCl2, BSA (printed 500 mg/mL), 20 units/mL SUPERase IN; pH not stated; 500 nM RNA pool, 1 h, 4 C; TDP-43 5, 50, 500 nM; high values mean tight binding. Particulars: protein: recombinant; tags: SBP (GST cleaved off with PreScission; pGEX-GST-SBP). An outline of the steps: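 Duplicate measurements used two independent batches of recombinant SBP-tagged TDP-43, which was captured on streptavidin beads at 5, 50 or 500 nM. The beads were incubated with 500 nM of an in vitro-transcribed 260-nt 3′ UTR oligo pool for 1 h at 4 °C in 25 mM Tris-HCl, 150 mM KCl, 3 mM MgCl2, BSA and SUPERase IN. After washing, biotin elution, reverse transcription, PCR amplification and sequencing, binding was expressed as R: each oligo's normalized read abundance in the bound sample over its abundance in input.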
B1: the binding signal was 0.346 R (bound/input frequency ratio).
Regarding B2, the binding signal was 0.346 R (bound/input frequency ratio).
For the molecule B3, the binding signal is 0.929 R (bound/input frequency ratio).
The same measure for B4: 0.432 R (bound/input frequency ratio); for B5: 8.61 R (bound/input frequency ratio).
In the case of B6, the binding signal is 6.93 R (bound/input frequency ratio).
Regarding B7, the binding signal is 5.4 R (bound/input frequency ratio).
The same measure for B8: 5.47 R (bound/input frequency ratio).
Consider B9, for which the binding signal is 6.62 R (bound/input frequency ratio).
With B10, the binding signal was 5.37 R (bound/input frequency ratio).
With B11, the binding signal was 5.03 R (bound/input frequency ratio).
Take B12: the binding signal was 5.87 R (bound/input frequency ratio).
Take B13: the binding signal was 6.07 R (bound/input frequency ratio).

These data come from publication PMC12864922, “TDP-43 directly inhibits mRNA accumulation in neurites through modulation of mRNA stability”.
